Screening data: PubChem BioAssay, National Center for Advancing Translational Sciences (NCATS)
Compounds with a hit are over-represented: about 3% of the library has one in this group of screens.
TR SRC2 fluor cs – counter-screen for TRb-SRC2 inhibitors: fluorescence interference; TRb/SRC2 Texas Red total fluorescence interference; Potency, µM (top dose mostly 106 µM), for the others: top-dose fluorescence change, negative = quenching; 0.29% of 280,000 active; active = well fitted curve in either direction with a large enough effect; inconclusive = small, poorly fitted or top-dose-only effect
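Human TRb ligand-binding domain at 0.6 uM with 20 nM Texas Red SRC2 peptide in Tris buffer containing 1 uM T3 and 5% DMSO, incubated with compound 5 h at ambient temperature. Total fluorescence (555/632 nm) calculated as parallel + 2 × perpendicular.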
Tau fluor counter – counter-screen for tau fibril formation inhibitors; tau K18 P301L Alexa594 fluorescence, heparin fibrillization; Potency, µM (highest dose often 57.7 µM), inactives show top-dose activity change, negative = decrease; 0.93% of 280,000 active; AID 1463; note: nearly all actives have a fitted effect of over 55% in size
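Human tau K18 P301L (15 uM unlabeled, 0.24 uM Alexa 594-labeled) in 100 mM sodium acetate pH 7 with 20 uM heparin, 6 hr at 37 C. ThT 30 uM added, 1 hr ambient; Alexa 594 FP and total fluorescence read at 555/632 nm.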
Tau ThT inhib – tau fibrillization inhibition (ThT binding); recombinant tau K18 P301L, heparin-induced fibrillization, ThT fluorescence; 2.1% of 270,000 active; Potency, µM (series often up to 57.4 µM), for the others: at the highest dose activity, negative = inhibition, hits mostly inhibitors; P10636; note: nearly all actives have a fitted effect of over 55% in size
Target sequence (P10636 561-689 P618L limits assumed): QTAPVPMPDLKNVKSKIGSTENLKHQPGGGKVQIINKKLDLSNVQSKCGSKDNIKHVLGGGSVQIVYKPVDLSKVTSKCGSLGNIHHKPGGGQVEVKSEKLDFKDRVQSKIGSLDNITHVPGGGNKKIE
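Using a mix of unlabeled (15 uM) and Alexa 594-labeled (0.24 uM) tau K18 P301L, heparin-triggered fibrillization over 6 hr at 37 C was scored by ThT fluorescence.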
Tau fibril FP – tau fibrillization inhibition (FP) | 0.39% of 280,000 active | AID 1468 | K18 P301L tau heparin fibrillization, Alexa594 FP, 6 h | Potency, µM (highest dose often 57.7 µM), inactives show top-dose activity, negative = inhibition, actives largely listed as inhibitors; note: nearly all actives have a fitted effect of over 55% in size
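FP of Alexa 594-tau after heparin (20 uM) induction. Substrate: human K18 P301L, 15 uM unlabeled, 0.24 uM labeled. Buffer 100 mM sodium acetate pH 7. 6 hr, 37 C.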
TRb-SRC2 inh – inhibitors of human thyroid hormone receptor beta-SRC2 interaction; P10828; TRbeta-SRC2 peptide binding, fluorescence polarization; receptor liganded with 1 µM T3; Potency, µM (series often up to 106 µM), without a hit: at the highest dose activity change, negative = inhibition, usual class: inhibitors; 0.065% of 280,000 active;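 note: plate controls were bound peptide for no effect and peptide without receptor for full effect; nearly all actives have a fitted effect of over 50% in size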
Target sequence (P10828 whole entry, looked up): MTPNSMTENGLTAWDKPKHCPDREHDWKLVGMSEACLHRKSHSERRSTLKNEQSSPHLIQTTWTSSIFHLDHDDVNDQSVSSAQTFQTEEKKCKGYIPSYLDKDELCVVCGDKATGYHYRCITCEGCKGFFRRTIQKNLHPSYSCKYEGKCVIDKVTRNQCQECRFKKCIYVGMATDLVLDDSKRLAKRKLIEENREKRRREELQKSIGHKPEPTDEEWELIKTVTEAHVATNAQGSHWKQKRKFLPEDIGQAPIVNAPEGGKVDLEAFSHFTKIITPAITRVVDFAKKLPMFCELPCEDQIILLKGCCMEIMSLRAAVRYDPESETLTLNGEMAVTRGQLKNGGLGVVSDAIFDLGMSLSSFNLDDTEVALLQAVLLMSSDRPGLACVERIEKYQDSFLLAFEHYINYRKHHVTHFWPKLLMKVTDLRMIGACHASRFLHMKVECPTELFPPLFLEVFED
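Read-out is fluorescence polarization (555 nm excitation, 632 nm emission) of a Texas Red SRC2 coactivator peptide; loss of signal reflects blocked binding to human TRb ligand-binding domain in the presence of 1 uM T3.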
Numbers without * were called inactive; ? = inconclusive; . = no result given; [ ] = remark or other dose. Unless noted, calls come from the whole dose curve; as a rule, active = well fitted curve in the direction sought with a large enough effect; inconclusive = small, poorly fitted or top-dose-only effect, or another doubt; inactive = no such curve, though single readings can be large; an effect the other way counts as inactive or inconclusive. Unless noted, % is set by controls: 0 for no effect and ±100 for the full control effect; potency is the fitted concentration of half-maximal effect.

SMILES	TR SRC2 fluor cs	Tau fluor counter	Tau ThT inhib	Tau fibril FP	TRb-SRC2 inh
COc1cc(/C=C2\C(=O)N(c3ccccc3)N=C2C)ccc1Oc1ccc([N+](=O)[O-])cc1[N+](=O)[O-]	-11.9%	?	?	-10.0%	?
Cc1onc(-c2c(F)cccc2Cl)c1C(=O)OCC(=O)c1c[nH]c2ccccc12	-2.5%	17.8µM*[quencher]	-3.3%	17.8µM*	1.4%
NC(=O)N/N=C/c1cccc(OCc2ccc(F)cc2)c1	-7.1%	-2.2%	-4.1%	-1.3%	6.4%
O=C(CNc1ccc2c(c1)OCO2)N/N=C\c1ccccc1Cl	0.5%	?	?	3.4%	-2.7%
COc1ccc(C(=O)N/N=C/C(C)c2ccccc2)cc1OC (configuration not stated)	4.7%	-5.2%	-6.6%	5.7%	-13.6%
C=CCN=c1scc(-c2ccco2)n1/N=C/c1ccc(O)c(O)c1O	-7.4%	7.94µM*[quencher]	6.31µM*	?	8.6%
CCc1ccc(-c2cc3c(N4CCN(c5ccccc5)CC4)nccn3n2)cc1	?	-13.1%	?	8.5%	6.2%
CC(C)c1ccc(NS(=O)(=O)c2ccc3[nH]cc(C(=O)NCC4CCCO4)c(=O)c3c2)cc1 (configuration not stated)	-0.1%	?	-8.0%	15.8µM*	6.3%
COc1ccc2c(c1)cc(CNc1ccc(OC)c(OC)c1)c(=O)n2CC(=O)Nc1ccc(F)cc1	-1.4%	15.8µM*[quencher]	?	6.3%	-0.9%
CC(=O)O[C@@H]1C(CO[Si](C)(C)C(C)(C)C)=C(Br)C(=O)[C@@H]2O[C@]12C	0.5%	-26.4%	28.2µM*	?	-0.2%
CC(=O)Nc1cccc(-c2csc(Nc3ccc(C)cn3)n2)c1	-7.4%	14.1µM*[quencher]	?	14.3%	-9.0%
O=C1NN(c2ccc(F)cc2)C(=O)/C1=C\C=C\c1ccco1	6.3%	?	12.6µM*	?	7.0%
O=C(Nc1cccc(Cl)c1)OCC#CCCl	7.94µM*[fluorescent]	.	.	.	0.794µM*
O=c1oc2c(O)c(O)cc3c(=O)oc4c(O)c(O)cc1c4c23	?	?	14.1µM*	?	-2.0%
O=C(COc1ccc(F)cc1)Nc1nnc(S(=O)(=O)N2CCc3ccccc32)s1	?	-26.4%	2.82µM*	-1.5%	-5.5%
COc1cc(/C=C/C(=O)c2cccs2)cc(OC)c1OC	-2.4%	-5.5%	?	0.7%	-6.9%
Cc1ccc(Nc2nc(-c3sc(NC(=O)c4ccc([N+](=O)[O-])cc4)nc3C)cs2)cc1	0.6%	?	3.16µM*	3.7%	-7.5%
S=C(Nc1ccc2c(c1)OCO2)Nc1ccc2c(c1)OCO2	-1.0%	?	25.1µM*	?	-7.3%
CCOC(=O)c1c(C)[nH]c(N=Nc2ccccc2Cl)c1C	-4.1%	?	5.01µM*	1.8%	7.5%
Cc1oc(-c2ccccc2F)nc1CS(=O)(=O)CC(=O)NCCc1ccc(Cl)cc1	-0.6%	3.3%	7.1%	7.0%	-4.7%
CO/N=C(/C)CCC(=O)OC[C@@H]1O[C@H](C#Cc2ccccc2)C=C[C@@H]1Oc1ccc(C)cc1	-2.4%[11.2 µM]	-6.0%[11.6 µM]	-7.7%[11.5 µM]	-4.1%[11.6 µM]	0.3%[11.2 µM]
[O-]/C(=C(\C(=S)Nc1cccc2ccccc12)[n+]1cccc(CO)c1)c1ccc(Cl)s1	-2.4%	?	14.1µM*	?	-26.8%
CCOc1ccc(N2CC(NC(=O)CCc3ccccc3)CC2=O)cc1 (configuration not stated)	-1.6%	-1.5%	-2.7%	-6.1%	3.4%
CCCN1C(=O)S/C(=C/c2ccc(N3CCOCC3)o2)C1=O	-3.5%	?	?	?	2.9%
CC(=O)c1c(N=CN(C)C)nc(C)nc1-c1ccccc1	-2.2%	0.8%	2.0%	-4.5%	1.2%
SMILES	TR SRC2 fluor cs	Tau fluor counter	Tau ThT inhib	Tau fibril FP	TRb-SRC2 inh
CCc1ccc(C(=O)CSc2nc(-c3ccccc3)nc3c2CCCC3)cc1	-1.0%	-5.3%	2.2%	-0.7%	3.8%
COc1ccc(/C=N/NC(=O)c2cccc([N+](=O)[O-])c2)cc1OC(=O)c1ccc(C)cc1	-0.5%	?	-10.8%	-0.7%	7.9%
Cc1ccccc1N=Nc1c(C)[nH]n(-c2ccccc2)c1=O	-6.4%	-17.0%	-16.8%	1.6%	6.4%
Cc1ccccc1-c1cc2nc(-c3ccc([N+](=O)[O-])cc3)cc(=O)n2[nH]1	-9.0%	-24.5%	?	7.0%	-5.3%
COc1ccc(NC(=S)N(CCc2c(C)[nH]c3ccccc23)Cc2ccco2)cc1	-1.7%	14.1µM*[quencher]	?	12.4%	3.7%
O=S(=O)(c1ccc(Cl)cc1Cl)n1ccnc1	3.7%	-13.8%	-8.0%	-5.3%	-6.2%
CSCC[C@H](NC(=O)[C@H](CCC(N)=O)NC(=O)[C@H](CCCCN)NC(=O)[C@H](CCCNC(=N)N)NC(=O)[C@H](Cc1ccc(O)cc1)NC(=O)[C@H](CCCNC(=N)N)NC(=O)[C@H](CO)NC(=O)[C@H](Cc1ccc(O)cc1)NC(=O)[C@H](CO)NC(=O)[C@H](CC(=O)O)NC(=O)[C@@H](NC(=O)[C@@H](N)Cc1ccccc1)[C@@H](C)O)C(=O)N[C@@H](C)C(=O)N[C@H](C(=O)N[C@@H](CCCCN)C(=O)N[C@@H](CCCCN)C(=O)N[C@@H](Cc1ccc(O)cc1)C(=O)N[C@@H](CC(C)C)C(=O)N[C@@H](C)C(=O)N[C@@H](C)C(=O)N[C@H](C(=O)N[C@@H](CC(C)C)C(=O)NCC(=O)N[C@@H](CCCCN)C(=O)N[C@@H](CCCNC(=N)N)C(=O)N[C@@H](Cc1ccc(O)cc1)C(=O)N[C@@H](CCCCN)C(=O)N[C@@H](CCC(N)=O)C(=O)N[C@@H](CCCNC(=N)N)C(=O)N[C@H](C(=O)N[C@@H](CCCCN)C(=O)N[C@@H](CC(N)=O)C(=O)N[C@@H](CCCCN)C(N)=O)C(C)C)C(C)C)C(C)C	-1.2%	.	.	.	5.8%
COc1ccc(NC(=O)c2c(NCc3sccc3C)sc3c2CCCCC3)c(OC)c1	-11.0%	?	28.2µM*	?	-1.8%
COc1ccc(Cl)cc1Nc1nc(-c2sc(NC(=O)CC(C)C)nc2C)cs1	-1.2%	?	?	8.7%	-5.0%
CC(=O)c1cccc(-n2c(=O)c3c4c(sc3n(Cc3ccccc3Cl)c2=O)CN(C(C)=O)CC4)c1	2.4%	-8.2%	-8.3%	-12.1%	-6.0%
Cc1cc(Nc2sc(C(=O)c3ccc(F)cc3)c(N)c2C(=O)Nc2ccc(F)cc2)ccc1Cl	-0.9%	10µM*[quencher]	20µM*	-12.0%	13.1%
COc1ccccc1Nc1nc(-c2ccc3c(c2)NC(=O)CO3)cs1	-7.7%	11.2µM*[quencher]	14.1µM*	5.7%	-2.8%
O=[N+]([O-])c1cc(-c2ccc(/C=N/c3nc4ccccn4c3-c3ccco3)o2)ccc1Cl	3.1%	25.1µM*[quencher]	11.2µM*	?	-26.6%
S=c1[nH]c(-c2ccccc2)cn1/N=C/c1ccncc1	-2.2%	?	11.2µM*	-9.0%	-3.5%
CC(=O)Nc1cccc(-c2csc(Nc3ncccn3)n2)c1	-1.5%	-20.5%	?	-0.9%	-3.0%
O=C(O)CN1C(=O)/C(=C/c2ccc(N3CCCCC3)o2)SC1=S	16.0%	-2.7%	15.8µM*	?	0.3%
CCN(CC)C(=O)CSc1nc(N)c(C(=O)Nc2ccc(OC)cc2)s1	-2.9%	-2.6%	-5.3%	15.2%	6.4%
C=C1C=C(Br)C2(OCCCO2)[C@H]2OC12 (some centres not stated)	-7.9%[11.2 µM]	-11.6%[11.6 µM]	-7.8%[11.5 µM]	-9.4%[11.6 µM]	1.0%[11.2 µM]
CCOc1ccc(N=C2NC(=O)S/C2=C\c2ccc(N(C)C)cc2)cc1	-0.8%	?	1.12µM*	7.6%	1.9%
CCCc1ccc(OCC(=O)Nc2scc(-c3cccs3)c2C(=O)OC)cc1	-26.7%	-23.4%	22.4µM*	?	-28.6%
CCOc1ccc2nc(N(Cc3cccnc3)C(=O)c3ccco3)sc2c1	0.7%	-21.9%	-7.7%	-2.5%	-3.9%
